# Screening results as filed in PubChem.
# DRD3 antagonist: antagonists of human D3 dopamine receptor; P35462; D3R cells, DiscoveRx beta-arrestin luminescence, antagonist mode; hits give low values; max response, negative = inhibition, %; hit rate 2.5% among 360,000; in the data active = max response below about -50%; inconclusive = no clear call, values can overlap the other calls
# Target sequence (P35462 whole entry, looked up): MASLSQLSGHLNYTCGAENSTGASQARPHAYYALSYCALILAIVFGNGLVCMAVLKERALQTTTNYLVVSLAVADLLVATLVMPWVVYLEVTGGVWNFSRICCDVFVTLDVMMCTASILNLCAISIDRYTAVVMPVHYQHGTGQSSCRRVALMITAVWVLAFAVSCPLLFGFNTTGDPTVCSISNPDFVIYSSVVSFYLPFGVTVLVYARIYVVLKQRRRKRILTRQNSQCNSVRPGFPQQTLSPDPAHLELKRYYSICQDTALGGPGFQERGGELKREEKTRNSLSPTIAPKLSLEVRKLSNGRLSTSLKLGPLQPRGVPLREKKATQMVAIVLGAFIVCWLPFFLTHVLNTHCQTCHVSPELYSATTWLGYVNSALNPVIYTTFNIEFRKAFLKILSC
#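 Cells plated overnight at 1500 cells/well, then exposed to library compounds with dopamine controls for 90 minutes at 37 degrees C. DiscoveRx reagent added for 30–60 minutes at room temperature; luminescence read, quantitative HTS format.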
# a7 integrin act: integrin-mediated muscular dystrophy alleviation activation | alpha7betagal myoblasts, beta-gal FDG fluorescence, 48 h | Potency, µM (series often up to 38.3 µM), most hits filed as activators | hit rate 0.064% among 350,000 | AID 624291; active = well fitted activation curve with a large enough effect; inconclusive = small, poorly fitted or top-dose-only effect; inactive = no such curve, though single readings can be large or run the other way; also: nearly all actives have a fitted effect of over 60% in size
#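 alpha7betagal+/- myoblasts (passage 13, 250/well) treated 48 h at 37C with compounds at 1:260 dilution of DMSO stock. Lysed, then beta-galactosidase activity read as FDG fluorescence (ex 480/em 540) after 30 min, with pre-read for autofluorescence.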
# D3 ag: D3 dopamine receptor (human) agonism; max activation, %; hit rate 0.58% among 410,000; D3R DiscoveRx beta-arrestin cells, luminescence, 90 min; in the data active = max activation above about 30%
#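 Agonist-mode cell screen: cells plated at 1500/well and incubated overnight at 37 °C, then exposed to library compounds for 90 min at 37 °C. Detection reagent was added for 30–60 min at room temperature, and luminescence was read.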
# Numbers stand for hits; - = inactive; ? = inconclusive; . = no result shown; [ ] = another dose, or the depositor's remark. An excerpt weighted towards active compounds, which were near 2.9% of everything screened.
SMILES,DRD3 antagonist,a7 integrin act,D3 ag
CC1CCN(S(=O)(=O)c2ccc3c(c2)C(=NO)c2cc(S(=O)(=O)N4CCC(C)CC4)ccc2-3)CC1,-,-,55
CN1C(=O)NC(NC(=O)c2ccncc2)(C(F)(F)F)C1=O (stereo unspecified),-,-,-
COc1ccc(C(=O)Oc2ccc3oc(=O)sc3c2)cc1,-51.9,-,-
c1ccc(COc2cccc(-c3cc4nc(NCCc5ccncc5)ccn4n3)c2)cc1,-,.,88
COc1ccc(-c2cc3ccccc3n2CC(O)CN2CCC(C)CC2)cc1 (stereo unspecified),-111,-,-
Cc1cc(C)nc(-n2nc(C)cc2NC(=O)CNC(C)c2ccccc2)n1 (stereo unspecified),-,-,-
O=S(=O)(c1ccc(F)cc1)N1CCN(CC(O)COc2ccccc2F)CC1 (stereo unspecified),-,-,-
CCc1nnc(NC(=O)C2CSC3(C)CCC(=O)N23)s1 (stereo unspecified),-,-,-
Cc1ccccc1CNC(=O)Cc1csc2ccccc12,.,.,-
O=C(c1nnsc1S(=O)(=O)c1ccc(Cl)cc1)N1CCOCC1,?,-,-
O=C(N/N=C/c1cc([N+](=O)[O-])ccc1O)c1cc(-c2ccccc2)nc2ccccc12,-,-,-
COc1ccc(C(=O)c2c(-c3cccc(C)c3)oc3ccc(N4CCOCC4)cc23)cn1,-,-,36
CC(=O)Nc1ccc(C(=O)OCC(=O)c2cccc([N+](=O)[O-])c2)cc1,-,-,-
O=C1CCN(CCc2ccccc2)CCN1[C@H](COc1ccccc1)c1ccccc1,-,-,-
CCN(CC)C(=O)c1ccc2nc3ccccc3nc2c1,-63.2,-,-
O=C(NCCN1CCC(Cc2ccccc2)CC1)C1CCN(S(=O)(=O)N2CCC3(CC2)OCCO3)CC1,-50.2,-,-
O=C1NC(=S)N/C1=C/c1cc([N+](=O)[O-])ccc1O,-106.5,-,-
CC1=NN(c2ccc(C)cc2)C(=O)/C1=C\C=C\c1ccccc1,-,-,-
Nc1nc(O)c(N=Nc2ccc(S(N)(=O)=O)cc2)c(=O)[nH]1,-,-,-
COc1ccc(S(=O)(=O)Nc2ccc3c(c2)C(=O)N([C@@H](C)CO)C[C@H](C)[C@H](CN(C)S(=O)(=O)c2ccc(F)cc2)O3)cc1,-,-,-
COc1ccccc1CCc1nnc(CCC(=O)NCCC2CCCCO2)o1 (stereo unspecified),-,-,-
COc1ccc(NC(=O)c2ccc(NC(=O)CN3CCN(c4ccccc4O)CC3)cc2)cc1,-,-,-
O=C(CN1CCCCC1)N1CCCc2ccccc21,-82,-,-
Cc1cc(C(=O)CCl)c(C)n1CCc1ccc(F)cc1,-,-,-
O=C1Nc2ccc(Cl)cc2C12Nc1ccccc1-c1nnc(SCc3ccccc3F)nc1O2 (stereo unspecified),-,-,-
SMILES,DRD3 antagonist,a7 integrin act,D3 ag
Cc1csc(NC(=O)CSc2nncn2C)n1,-63,-,-
c1cncc(-c2csc(-c3cccnc3)n2)c1,-,-,-
COCc1ccc(C(=O)N2CCCC(N(C)Cc3ccccc3)C2)s1 (stereo unspecified),-,-,-
COc1ccc([N+](=O)[O-])cc1NC(=O)CCCOc1ccccc1,-,-,-
C=CCc1ccccc1OCC(O)CN1CCN(c2ccccc2F)CC1 (stereo unspecified),?,-,-
COc1ccc(C(=O)NCC(c2ccc(F)cc2)N2CCOCC2)cc1S(=O)(=O)N1CCCC1 (stereo unspecified),-,-,-
COc1cc(/C=N/N=C2/NC(=O)C(Cc3ccccc3)S2)ccc1O (stereo unspecified),-,-,-
CCCc1ccc(OCC(O)CN2CCN(c3ccccc3)CC2)cc1 (stereo unspecified),?,-,68
COCc1cc(CN2CCCC2)c(O)c2ncccc12,-,-,-
Cc1ccc(NC(=O)C2CCN(S(=O)(=O)c3ccc4[nH]c(=O)oc4c3)CC2)cc1F,-,-,-
O=C(NNC(=O)c1sc2cccc(Cl)c2c1Cl)Nc1ccccc1,-,-,-
O=C(N/N=C/c1ccccn1)c1cccc([N+](=O)[O-])c1,-,-,-
O=[N+]([O-])c1cc(S(=O)(=O)N2CCOCC2)ccc1OCc1cccc(Cl)c1,-,-,-
CC(=O)N1CCN(c2cc(N3CCCC3)c(F)cc2[N+](=O)[O-])CC1,-,-,-
COc1ccc(OC)c(-c2cc(C(=O)Nc3c(C)nn(Cc4ccc(C)cc4)c3C)no2)c1,.,.,35
CCOc1ccc(N=C2NC(=O)S/C2=C\c2ccc(Cl)cc2)cc1,-,-,-
Cc1cccc(/C=C(\C#N)c2nc3ccccc3c(=O)[nH]2)c1,.,.,34
Cc1cc(Cl)cc(C)c1OCCNCc1ccccc1,?,-,-
Cc1cccc(CN2CCN(C(=O)c3ccccc3F)CC2)c1,-78.1,-,-
CCCN1CCc2[nH]c(=S)[nH]c(=O)c2C1,-,-,-
Cc1noc(C)c1S(=O)(=O)Nc1ccc2c(c1)CC(=O)N([C@H](C)CO)C[C@H](C)[C@H](CN(C)S(=O)(=O)c1ccc(F)cc1)O2,-,-,-
Cn1c(Cn2c(=O)sc3ccccc32)nnc1SCC(=O)NCc1ccccc1,-63.2,?,-
